G9a block = qHTS Assay for Inhibitors of Histone Lysine Methyltransferase G9a. G9a H3K9 monomethylation, AlphaScreen, 2 h. 350,000 tested, 8.8% active. Histone-lysine N-methyltransferase EHMT2 (Homo sapiens), Q96KQ7. Potency, µM (highest dose often 102 µM), hits mostly inhibitors; note: nearly all actives have a fitted effect of over 75% in size
Target sequence (Q96KQ7 913-1193 limits assumed): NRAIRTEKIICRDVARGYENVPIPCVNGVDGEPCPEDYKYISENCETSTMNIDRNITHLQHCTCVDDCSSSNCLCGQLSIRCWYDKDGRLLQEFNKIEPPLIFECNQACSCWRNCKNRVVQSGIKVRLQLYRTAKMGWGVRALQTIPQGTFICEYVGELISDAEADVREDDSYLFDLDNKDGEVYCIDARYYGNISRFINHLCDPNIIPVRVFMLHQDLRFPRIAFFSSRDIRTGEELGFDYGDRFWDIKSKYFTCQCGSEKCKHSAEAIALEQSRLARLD
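G9a (20 nM) preincubated 15 min RT with compounds, then 500 nM biotinylated H3K9 peptide and 20 uM SAM added; 2 h RT reaction. Monomethyl-H3K9 product detected by AlphaScreen with anti-H3K9me1 antibody, streptavidin donor and anti-rabbit IgG acceptor beads.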
HP1b chromo inh = HTS for Inhibitors of HP1-beta Chromodomain Interactions with Methylated Histone Tails; Chromobox protein homolog 1 (Homo sapiens), P83916; AlphaScreen HP1-beta / biotin-H3K9me3 peptide binding; Potency, µM (highest dose often 114 µM), hits mostly inhibitors; 390,000 tested, 0.56% active; note: nearly all actives have a fitted effect of over 70% in size
Target sequence (P83916 whole entry, looked up): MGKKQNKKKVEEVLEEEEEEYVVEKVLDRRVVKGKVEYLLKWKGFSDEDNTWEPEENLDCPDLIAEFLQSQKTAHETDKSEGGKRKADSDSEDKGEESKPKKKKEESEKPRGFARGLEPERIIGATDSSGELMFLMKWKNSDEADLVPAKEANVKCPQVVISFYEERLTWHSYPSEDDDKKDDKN
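HP1-beta protein (50 nM final) preincubated 30 min at room temperature with biotinylated H3(1-18)K9me3 peptide (50 nM) in PBS pH 7.4, 0.01% Tween-20, then compound added for 30 min. AlphaScreen streptavidin donor/nickel chelate acceptor beads (10 ug/mL final), 30 min dark, luminescence read.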
JMJD2A Tudor = qHTS Assay for Inhibitors of JMJD2A-Tudor Domain; Lysine-specific demethylase 4A (Homo sapiens), O75164; AlphaScreen JMJD2A-Tudor / H3K4me3 peptide binding; Potency, µM (doses to about 114 µM), most hits filed as inhibitors; 390,000 tested, 4.4% active; AID 504339, 2011; note: nearly all actives have a fitted effect of over 50% in size
GLS inhibitor = qHTS for Inhibitors of Glutaminase (GLS) | Glutaminase kidney isoform, mitochondrial (Homo sapiens), O94925 | GLS enzymatic activity, qHTS titration | Potency, µM (series often up to 45.5 µM), usual class: inhibitors | 410,000 tested, 0.21% active | AID 624170, 2012
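Enzyme dispensed in phosphate buffer (45 mM, pH 8.2, 0.02% Tween-20), compounds pinned in, then 1 mM L-glutamine solution and the glutamate oxidase–HRP–Amplex Red mix added; fluorescence read immediately and again after 30 min at room temperature.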
BAZ2B block = qHTS Assay for Inhibitors of BAZ2B | AlphaScreen BAZ2B-H3K14Ac peptide displacement | Potency, µM (top dose mostly 114 µM), most hits filed as inhibitors | 360,000 tested, 4.4% active | AID 504333, 2011 | Bromodomain adjacent to zinc finger domain protein 2B (Homo sapiens), Q9UIF8; note: nearly all actives have a fitted effect of over 60% in size
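Compounds, titrated to a top concentration of 110 uM, were incubated 30 min at room temperature with preformed BAZ2B/acetyl-K14 H3 peptide complex (50 nM each). Proximity signal was measured by AlphaScreen after 20 min with beads.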
Each line names hits and unclear results; the compound was inactive in the other large screens; ! = repeats disagree. Hits are enriched below; roughly 10% of the tested compounds scored in any of these assays. Calls come from the whole dose curve; as a rule, active = well fitted curve in the direction sought with a large enough effect; inconclusive = small, poorly fitted or top-dose-only effect, or another doubt; inactive = no such curve, though single readings can be large; an effect the other way counts as inactive or inconclusive.

CCCc1c(C(=O)N/N=C/C2CC=CCC2)nnn1-c1nonc1N (centres undefined)	none (no result: G9a block, HP1b chromo inh, JMJD2A Tudor, BAZ2B block)
Cn1c2ccccc2c(=O)c2cc(C#Cc3ccc(N)cc3)ccc21	G9a block inconclusive
CCCOC(=O)c1ccccc1O	none (no result: HP1b chromo inh, JMJD2A Tudor, BAZ2B block)
CCN1CCN(CCOc2cccc(Oc3ccccc3)c2)CC1	G9a block 22.4µM, HP1b chromo inh inconclusive, JMJD2A Tudor 4.47µM, BAZ2B block 20µM
Cc1ccccc1C(=O)Nc1ccc(N2CCCC2)cc1	G9a block 3.2µM, JMJD2A Tudor 28µM, BAZ2B block inconclusive
Cc1ccc(OCc2cc(=O)n3cc(C)sc3n2)c(C)c1	none
O=C1CCN(CCc2ccccc2)CCN1CCSc1ccccc1	none (no result: G9a block)
CC(Sc1nnc(CC(C)c2ccccc2)n1N)C(N)=O (centres undefined)	none
COCCN1C(=O)C(O)=C(C(=O)c2cccs2)C1c1ccccc1 (centres undefined)	G9a block 17.8µM
COc1ccc(S(=O)(=O)N2CCCOC2CNC(=O)C(=O)NCCCn2ccnc2)cc1OC (centres undefined)	BAZ2B block 71µM
Nc1c(C(=O)CCC(=O)O)oc2ccc(Cl)cc12	G9a block 56.2µM
COc1ccc(N2CCN(C(c3ccccc3)c3nnnn3C(C)C)CC2)cc1 (centres undefined)	JMJD2A Tudor inconclusive (no result: G9a block, GLS inhibitor, BAZ2B block)
Cc1cc(C)n(-c2nc(N(c3ccccc3)c3ccccc3)nc(-n3nc(C)cc3C)n2)n1	JMJD2A Tudor inconclusive
N#CC(C#N)=C1C=CC=CN1/C(=C\c1ccco1)C(=O)c1ccc(Br)cc1	G9a block 11.2µM, JMJD2A Tudor inconclusive, BAZ2B block inconclusive
Cc1cc(N(C)N)nc(NC(=O)NS(=O)(=O)c2ccccc2Cl)n1	JMJD2A Tudor 28.2µM, BAZ2B block 28.2µM
Cc1ccc(C)c(NC(=O)Cn2cc(S(=O)(=O)c3ccc(F)cc3)c(=O)c3cc(F)ccc32)c1	none
CC/C(=C(/c1ccccc1)c1ccc(OCCN(C)C)cc1)c1ccccc1	G9a block 22.4µM (no result: HP1b chromo inh, JMJD2A Tudor, GLS inhibitor, BAZ2B block)
O=C(N/N=C/c1ccco1)c1cccc(N2Cc3ccccc3C2)c1	G9a block 3.98µM, HP1b chromo inh inconclusive, JMJD2A Tudor 28.2µM, BAZ2B block 50.1µM
NS(=O)(=O)c1ccc(NC(=O)COC(=O)C2CCCCC2)cc1	none
CCc1ccc(S(=O)(=O)c2nnn3c2nc(Nc2cccc(C)c2C)c2sccc23)cc1	none
Nc1cc2c(cc1C(=O)c1ccccc1)OCCO2	JMJD2A Tudor inconclusive, BAZ2B block 40µM (no result: G9a block)
Cc1cc2ccccn2c1C(=O)c1ccc([N+](=O)[O-])cc1[N+](=O)[O-]	G9a block inconclusive, HP1b chromo inh 39.8µM, JMJD2A Tudor 20µM, BAZ2B block 25.1µM
O=C(NCCCN1CCOCC1)C(=O)N/N=C/c1ccccc1O	JMJD2A Tudor 28µM, BAZ2B block 28µM
COc1cc2c3nnc(-c4ccc(F)cc4)c-3cn(Cc3ccc(F)cc3)c2cc1OC	G9a block 50.1µM
S=c1[nH]nc(-c2cc(-c3ccccc3)n[nH]2)n1/N=C/C=C/c1ccccc1	G9a block 8.9µM, JMJD2A Tudor inconclusive
CCOc1ccc(S(=O)(=O)NC2=NCCCCC2)cc1	none
Cc1ccc(-c2c(C(=O)NCCc3ccccc3)oc(=O)c3ccccc23)cc1	none (no result: BAZ2B block)
O=C(O)c1c(C(=O)O)c(-c2ccc(Cl)c(Cl)c2)n2c1CSC2	G9a block 45µM
COC(=O)c1ccc(CN2CCc3ccc(NC(=O)c4ccncc4)cc3C2)cc1	G9a block 50µM
Cc1ccc(C)c(OCCCCN2CCCCC2)c1	G9a block 25µM, JMJD2A Tudor 32µM
O=C(O)C1CCN(S(=O)(=O)/C=C/c2ccccc2)CC1	none
Oc1ccc(CN2CCc3ccccc3C2)c2cccnc12	G9a block inconclusive, JMJD2A Tudor 10µM, BAZ2B block 5.62µM
O=C(Nc1c(-c2ccc(Cl)cc2)[nH][nH]c1=O)c1ccccn1	none (no result: G9a block, HP1b chromo inh, JMJD2A Tudor, BAZ2B block)
Cc1ccccc1CN1CCN(C(=O)c2cccc3ccccc23)CC1	G9a block 20µM, HP1b chromo inh inconclusive, JMJD2A Tudor 25µM, BAZ2B block 56µM
O=[S+]([O-])(c1cc2ccccc2o1)N1CCN([S+](=O)([O-])c2c(F)cccc2F)CC1	none (no result: G9a block, HP1b chromo inh, GLS inhibitor, BAZ2B block)
O=C(c1ccccc1)c1cc(Cl)ccc1N1C(=O)C=CC1=O	G9a block 1.8µM, HP1b chromo inh 10µM, JMJD2A Tudor 18µM, GLS inhibitor inconclusive, BAZ2B block 79µM
CCn1cc(C(=O)O)c(=O)c2cc(F)c(N3CCN(C(=S)NC(=O)c4ccc(F)cc4)CC3)cc21	BAZ2B block inconclusive (no result: G9a block)
COc1ccc(NC(=O)c2ccc(-c3ccc(C)c4ccccc34)o2)cc1	G9a block 39.8µM
O=C1c2cc(O)cc(O)c2C(=O)c2c1cc(O)c([C@@H](CO)CCO)c2O	HP1b chromo inh inconclusive, JMJD2A Tudor 79.4µM (no result: G9a block, BAZ2B block)
CC(CCc1ccc(O)cc1)NCCc1ccc(O)c(O)c1 (centres undefined)	none (no result: BAZ2B block)
O=C(CN1CCCC1)Nc1ccc2c(c1)CCC2	G9a block 25.1µM, JMJD2A Tudor 3.16µM, BAZ2B block 50.1µM
CCCCOc1ccc(NC(=O)CN2CCN(CC)CC2)cc1	G9a block 11µM, HP1b chromo inh inconclusive, JMJD2A Tudor 0.79µM, BAZ2B block 56µM
C[C@@H](O)C1NC(=O)[C@H](CCCCN)NC(=O)c2cc([N+](=O)[O-])cc(I)c2NCCC[C@@H](C(N)=O)NC1=O (some centres undefined)	G9a block 50µM
COc1cc(C(=O)N2CCN(C(=O)c3cccc4ccccc34)CC2)cc(OC)c1OC	none
O=C(NCc1ccco1)c1cnn2c1NC(c1ccccc1)CC2C(F)(F)F (centres undefined)	JMJD2A Tudor inconclusive
COc1ccc(-n2c(=O)c3c(c4cc(OC)ccc4n3C)n(Cc3c(F)cccc3Cl)c2=O)cc1	G9a block inconclusive
Cc1ccc(NS(=O)(=O)c2cccc(F)c2)cc1C	none (no result: G9a block, HP1b chromo inh, GLS inhibitor, BAZ2B block)
Fc1ccc(-c2cc(-c3ccccc3)c3c(n2)-c2cc(F)ccc2OC3)cc1	none

Screening results (PubChem BioAssay)
